# In PubChem BioAssay (Tox21):
# Records with an inconclusive call do not appear. The source made the active and inactive calls. Calls follow the shape of the dose curve; as a rule, active = well fitted activation curve with a large enough effect in the repeat runs; inconclusive = weak or mixed curves; inactive = flat fitted curve, though single readings scatter.
# Assay: A CellTox Green Cytotoxicity Assay to monitor cytotoxicity in HEK293 cells - 32 hour (AID 1224881); also: nearly all actives have a fitted effect of over 40% in size
# Details: CellTox Green fluorescence; series mostly up to 76.8 µM; cytotoxicity increase: at the top concentration
# Source text: National Center for Advancing Translational Sciences [NCATS]
# NIH Chemical Genomics Center [NCGC]
# U.S. Environmental Protection Agency [EPA]
# National Institutes of Environmental Health Sciences [NIEHS]
# National Toxicology Program [NTP]
# Cell-based models are critical for drug discovery. Determining the natural cytotoxic effects resulting from test compounds is an essential research activity. A CellTox Green Cytotoxicity Assay to monitor cytotoxicity in real time of continues cell culture during 40 hours of the compound treatment was used to screen Tox21 10K library compounds in Hek293 cells. CellTox Green Cytotoxicity Assay is a nonlytic, homogeneous, biofluorescent method to measure cytotoxicity in cell culture after experimental manipulation. The assay system uses a proprietary asymmetric cyanine dye that is excluded from viable cells but preferentially stains the dead cell's DNA. […] Viable cells produce no appreciable increases in fluorescence. Therefore, the fluorescence signal produced by the binding interaction with dead cell DNA is proportional to cytotoxicity.
# The mixture of Hek293 cell suspension and reagents were dispensed at 600cells/6 ul/well in 1536-well tissue culture treated black solid bottom plates using a Multidrop dispenser. After the assay plates were incubated at a 37 C/5% CO2 incubator for 5 hours, 23 nL of compounds dissolved in DMSO, positive and negative controls was transferred to the assay plate by a pintool work station. The plates were incubated at 37 C for 40 hours. The fluorescence intensity were measured at 0h, 8h, 16h, 24h, 32h and 40h time points using ViewLux plate reader during compound treatment.
# % is scaled to controls: 0 for no effect and ±100 for the full control effect.
row,SMILES,cytotoxicity increase
1,C[C@@H]1CCC[C@H](C)N1,-24.8% [at 35.3 µM] (inactive)
2,Nc1ccncc1N,2.35% [at 35.3 µM] (inactive)
3,O=C(CO)[C@@H](O)[C@H](O)[C@@H](O)CO,15.4% [at 35.3 µM] (inactive)
4,CC(C)(CCC(=O)O)C(=O)O,-7.02% (inactive)
5,CC(=O)NC(=O)c1ccccc1O,-3.72% [at 35.3 µM] (inactive)
6,CC1=CCC(O)(C(C)C)CC1 (stereo not given),-31.4% (inactive)
7,NCCCC[C@H](N[C@@H](CCc1ccccc1)C(=O)O)C(=O)N1CCC[C@H]1C(=O)O,1.3% [at 35.3 µM] (inactive)
8,COc1cc(C)nc(-n2nc(C)cc2OC)n1,1.54% [at 35.3 µM] (inactive)
9,CN(C)CCCCCCN(C)C,-4.97% (inactive)
10,[O-][n+]1cccc(CO)c1,-8.45% [at 35.3 µM] (inactive)
11,CC(=O)O[C@@]12CO[C@@H]1C[C@H](O)[C@@]1(C)C(=O)[C@H](O)C3=C(C)[C@@H](OC(=O)[C@H](O)[C@@H](NC(=O)OC(C)(C)C)c4ccccc4)C[C@@](O)([C@@H](OC(=O)c4ccccc4)[C@H]21)C3(C)C,-2.72% [at 35.3 µM] (inactive)
12,CCOC(=O)C1=NOC(c2ccccc2)(c2ccccc2)C1,0.644% (inactive)
13,CCCCCC(=O)OCCc1ccccc1,8.44% (inactive)
14,C=C(C)C(=O)OCC1CCCO1 (stereo not given),-9.24% (inactive)
15,CCCCCCCCCCCCCCCCCCO,-11% [at 35.3 µM] (inactive)
16,COC(=O)Nc1ccc(Cl)c(Cl)c1,-14.9% (inactive)
17,CO[C@@]1(NC(=O)CSC[C@@H](N)C(=O)O)C(=O)N2C(C(=O)O)=C(CSc3nnnn3C)CS[C@@H]21,-8.82% [at 35.3 µM] (inactive)
18,Nc1c2c(nc3c1CCC3)CCCC2,3.69% [at 35.3 µM] (inactive)
19,O=S(=O)(O)c1cccc(S(=O)(=O)O)c1,-7.7% (inactive)
20,N[C@H](C(=O)O)[C@@H](O)c1ccc(O)c(O)c1,0.313% [at 35.3 µM] (inactive)

row,SMILES,cytotoxicity increase
1,O=CN(CCO)CCO,11.7% (inactive)
2,CCCCCCCC1CCCC1=O (stereo not given),-0.788% (inactive)
3,CC[N+](CC)(CC(=O)Nc1c(C)cccc1C)Cc1ccccc1 (tested in a mixture with another compound),-3.97% [at 35.3 µM] (inactive)
4,C[N+]1(C)[C@@H]2CC(OC(=O)[C@H](CO)c3ccccc3)C[C@H]1[C@@H]1O[C@@H]12 (stereo not given in full),3.36% [at 35.3 µM] (inactive)
5,CC(C)CC(C)(N)C#N (stereo not given),23.3% (inactive)
6,CN1C(C)(C)CC(O)CC1(C)C,-16.2% (inactive)
7,CC1=C(C/C=C(\C)CCC[C@H](C)CCC[C@H](C)CCCC(C)C)C(=O)c2ccccc2C1=O,-11.3% [at 35.3 µM] (inactive)
8,CC1CCC(CO)CC1 (stereo not given),4.69% (inactive)
9,CC[N+](C)(CC)CCOC(=O)C1c2ccccc2Oc2ccccc21,9.15% [at 35.3 µM] (inactive)
10,CCCCOCCOC(=O)CCCCCCCCC(=O)OCCOCCCC,5.73% (inactive)
11,O=C1NC(=O)C2CC=CCC12 (stereo not given),6.6% (inactive)
12,C[N+]1(C)CCCC(OC(=O)C(O)(c2ccccc2)c2ccccc2)C1 (stereo not given),-1.45% [at 35.3 µM] (inactive)
13,N[C@@H](CCC(=O)O)C(=O)O,0.0975% (inactive)
14,CC(CO)(CO)[N+](=O)[O-],-0.0179% (inactive)
15,CCN[C@H]1C[C@H](C)S(=O)(=O)c2sc(S(N)(=O)=O)cc21,-0.317% [at 35.3 µM] (inactive)
16,CO[C@@]1(NC(=O)C(C(=O)O)c2ccc(O)cc2)C(=O)N2C(C(=O)O)=C(CSc3nnnn3C)CO[C@@H]21 (stereo not given in full),-17% [at 35.3 µM] (inactive)
17,c1coc(CNc2ncnc3nc[nH]c23)c1,1.98% (inactive)
18,CCCCN(CCC(=O)OCC)C(C)=O,-14.7% (inactive)
19,O=S(=O)(O)c1cc(O)c(O)c(S(=O)(=O)O)c1,-17% (inactive)
20,CC(C)(C#N)Nc1nc(Cl)nc(NC2CC2)n1,-1.37% (inactive)
